HTR5A inv ag = inverse agonist of human HTR5A in OPRM1-OPRD1 counter-screen; P47898; 0.083% of 340,000 active; AID 504634; inhibition, % at 9.3 µM; HTR5A cell line, luminescence, inverse agonism; in the data active means inhibition mostly above about 23%, no sharp cut-off; inactive means mostly below about 18%
Target sequence (P47898 whole entry, looked up): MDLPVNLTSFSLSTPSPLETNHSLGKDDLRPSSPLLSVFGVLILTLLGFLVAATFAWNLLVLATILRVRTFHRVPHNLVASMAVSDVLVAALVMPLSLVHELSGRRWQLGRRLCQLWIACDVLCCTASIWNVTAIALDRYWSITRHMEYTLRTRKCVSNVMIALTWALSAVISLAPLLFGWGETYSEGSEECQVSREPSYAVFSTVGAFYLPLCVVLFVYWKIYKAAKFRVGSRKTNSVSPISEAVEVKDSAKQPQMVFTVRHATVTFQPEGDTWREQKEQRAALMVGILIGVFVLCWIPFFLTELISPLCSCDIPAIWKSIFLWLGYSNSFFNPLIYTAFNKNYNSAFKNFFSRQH
HTR5A ag ctr = HTR5A agonism, opioid heterodimer counter-screen; P47898; HTR5A agonist assay, luminescence, cell-based; activation, % at 9.3 µM; 0.61% of 340,000 active; in the data active means activation mostly above about 9.5%, no sharp cut-off; inactive means mostly below about 7.6%
MOR-DOR ag-1 = agonists of human mu-delta opioid receptor heterodimerization; P35372+P41143; cells, OPRM1-OPRD1 heterodimerization, luminescence; activation, % at 9.3 µM; 0.3% of 340,000 active; AID 504326
OPRM1-OPRD1 inv = mu-delta opioid heterodimer inverse agonism. 0.21% of 340,000 active. inhibition, % at 9.3 µM. cell-based MOR-DOR heterodimer luminescence. P35372+P41143; in the data active means inhibition above about 22%, passing the limit was not always enough
MOR-DOR ag-2 = promotes OPRM1-OPRD1 heterodimerization in HTR5A counter-screen; shares compounds with HTR5A ag ctr; U2OS counter-screen cells, complementation luminescence, 3 h; 13% of 800 active; activation, % at 9.3 µM
HTR5A ag conf = confirmation of human HTR5A agonists | shares compounds with HTR5A ag ctr | HTR5A agonist cell assay, luminescence | activation, % at 9.3 µM | 17% of 800 active | AID 504915; in the data active means activation above about 17%
Hits are given with their value. Sampled rows, rich in hits. Any-hit rate of the full collection: about 1.1%. Unless noted, no stated cut-off is given here; in the data, active means activation above about 18%; inactive means the rest.

`COc1ccc(-n2c3c(cc(C(=O)NCC(=O)c4ccccc4)c2=O)C(=O)CC(C)(C)C3)cc1` gave HTR5A inv ag inactive, HTR5A ag ctr inactive, MOR-DOR ag-1 inactive and OPRM1-OPRD1 inv inactive.
For COc1ccc(CNC(=O)c2ccc3nccnc3c2)cc1 the results were HTR5A inv ag inactive, HTR5A ag ctr 19, MOR-DOR ag-1 inactive, OPRM1-OPRD1 inv inactive, MOR-DOR ag-2 inactive and HTR5A ag conf inactive.
`O=C(Cc1ccc(Br)cc1)NCCc1ccc(Cl)cc1Cl` gave HTR5A inv ag inactive, HTR5A ag ctr 16, MOR-DOR ag-1 inactive, OPRM1-OPRD1 inv inactive, MOR-DOR ag-2 inactive and HTR5A ag conf inactive.
Screening CC(C)C[C@H](NC(=O)N1CC(=O)Nc2ccccc21)C(=O)N[C@@H](Cc1c[nH]c2ccccc12)C(=O)O returned HTR5A inv ag inactive, HTR5A ag ctr 40, MOR-DOR ag-1 inactive, OPRM1-OPRD1 inv inactive, MOR-DOR ag-2 inactive and HTR5A ag conf inactive.
`Cc1cc(NS(=O)(=O)c2ccc(NC(=O)COc3ccc(Cl)cc3Cl)cc2)no1` gave HTR5A inv ag inactive, HTR5A ag ctr 20, MOR-DOR ag-1 inactive, OPRM1-OPRD1 inv inactive, MOR-DOR ag-2 inactive and HTR5A ag conf inactive.
S=P(N1CC1)(N1CC1)N1CC1 was read as HTR5A inv ag inactive, HTR5A ag ctr inactive, MOR-DOR ag-1 inactive and OPRM1-OPRD1 inv inactive.
`O/N=C\c1cnc(N2CCN(c3ccccc3)CC2)s1` gave HTR5A inv ag inactive, HTR5A ag ctr inactive, MOR-DOR ag-1 inactive and OPRM1-OPRD1 inv inactive.
CCn1cc(C(=O)NC2CCCc3c2cnn3-c2cccc(C)c2C)cn1 (configuration not stated) was read as HTR5A inv ag inactive, HTR5A ag ctr inactive, MOR-DOR ag-1 inactive and OPRM1-OPRD1 inv inactive.
Screening CCCc1cc(=O)oc2cc(OCC(=O)NCCc3c[nH]c4ccccc34)ccc12 returned HTR5A inv ag inactive, HTR5A ag ctr 19, MOR-DOR ag-1 inactive, OPRM1-OPRD1 inv inactive, MOR-DOR ag-2 226 and HTR5A ag conf 56.
CCn1c(NC(=O)c2cccc(Cn3cc(Cl)cn3)c2)nc2ccccc21 was read as HTR5A inv ag inactive, HTR5A ag ctr 20, MOR-DOR ag-1 inactive, OPRM1-OPRD1 inv inactive, MOR-DOR ag-2 inactive and HTR5A ag conf inactive.
CCCn1c(SCC(=O)N2N=C3/C(=C/c4ccc(OC)cc4)CCCC3C2c2ccc(OC)cc2)n[nH]c1=O (configuration not stated) was read as HTR5A inv ag inactive, HTR5A ag ctr 22.6, MOR-DOR ag-1 inactive, OPRM1-OPRD1 inv inactive, MOR-DOR ag-2 25.9 and HTR5A ag conf inactive.
Cc1cc(SCC(=O)N(C)c2c(N)n(Cc3ccccc3)c(=O)[nH]c2=O)nc2ccccc12 was read as HTR5A inv ag inactive, HTR5A ag ctr inactive, MOR-DOR ag-1 inactive and OPRM1-OPRD1 inv inactive.
For CCOc1ccc(N2C(=O)CC(NCCc3c[nH]c4ccccc34)C2=O)cc1 (configuration not stated) the results were HTR5A inv ag inactive, HTR5A ag ctr 71, MOR-DOR ag-1 inactive, OPRM1-OPRD1 inv inactive, MOR-DOR ag-2 inactive and HTR5A ag conf inactive.
Screening O=c1[nH]c(C2CCN(S(=O)(=O)c3ccccc3C(F)(F)F)CC2)nc2c1nnn2Cc1ccccc1 returned HTR5A inv ag inactive, HTR5A ag ctr 16, MOR-DOR ag-1 inactive, OPRM1-OPRD1 inv inactive, MOR-DOR ag-2 inactive and HTR5A ag conf inactive.
For O=C(NC1CCCCC1)c1cc2ccccc2cc1O the results were HTR5A inv ag inactive, HTR5A ag ctr 17, MOR-DOR ag-1 inactive, OPRM1-OPRD1 inv inactive, MOR-DOR ag-2 inactive and HTR5A ag conf inactive.
For CC(=O)CCc1ccc(OCCCOc2cccc3cccnc23)cc1 the results were HTR5A inv ag inactive, HTR5A ag ctr 23, MOR-DOR ag-1 inactive, OPRM1-OPRD1 inv inactive, MOR-DOR ag-2 inactive and HTR5A ag conf inactive.
`Cc1ccc(C(=O)NCCNC(=O)COc2ccc(Cl)cc2)cn1` gave HTR5A inv ag inactive, HTR5A ag ctr inactive, MOR-DOR ag-1 inactive and OPRM1-OPRD1 inv inactive.
For O=C(COC(=O)/C=C/c1ccc(C(F)(F)F)cc1)NC(=O)NCc1ccco1 the results were HTR5A inv ag inactive, HTR5A ag ctr 20, MOR-DOR ag-1 inactive, OPRM1-OPRD1 inv inactive, MOR-DOR ag-2 119 and HTR5A ag conf inactive.
COC(=O)C(CO)NC(=O)C1CCCN1C(=O)CNC(=O)OCc1ccccc1 (configuration not stated) was read as HTR5A inv ag inactive, HTR5A ag ctr inactive, MOR-DOR ag-1 inactive and OPRM1-OPRD1 inv inactive.
CCC(=NNC(=O)c1ccc2c(c1)nc(C)n2CC)c1cc(F)ccc1O was read as HTR5A inv ag inactive, HTR5A ag ctr 18, MOR-DOR ag-1 inactive, OPRM1-OPRD1 inv inactive, MOR-DOR ag-2 inactive and HTR5A ag conf inactive.
Screening CCOc1ccc(NC(=O)Nc2nc(SCC)ns2)cc1 returned HTR5A inv ag inactive, HTR5A ag ctr 18, MOR-DOR ag-1 inactive, OPRM1-OPRD1 inv inactive, MOR-DOR ag-2 inactive and HTR5A ag conf inactive.
CCn1c(=NC(=O)c2ccco2)sc2cccc(F)c21 was read as HTR5A inv ag inactive, HTR5A ag ctr 20, MOR-DOR ag-1 inactive, OPRM1-OPRD1 inv inactive, MOR-DOR ag-2 inactive and HTR5A ag conf inactive.
`CCn1c(=O)[nH]c(=O)c2c(N)c(C(=O)c3cc(F)ccc3F)sc21` gave HTR5A inv ag inactive, HTR5A ag ctr inactive, MOR-DOR ag-1 inactive and OPRM1-OPRD1 inv inactive.
Screening CCCCN(C(=O)CCC(=O)Nc1cc(C)on1)C(C(=O)NC1CCCC1)c1ccc(OCC)cc1 (configuration not stated) returned HTR5A inv ag inactive, HTR5A ag ctr inactive, MOR-DOR ag-1 inactive and OPRM1-OPRD1 inv inactive.
For CCCCNC(=O)O[C@@H]1C[C@H]2CCCC(=O)N3CC[C@@H](C1)[C@@H]23 the results were HTR5A inv ag inactive, HTR5A ag ctr inactive, MOR-DOR ag-1 inactive and OPRM1-OPRD1 inv inactive.
For O=C(NCCc1c[nH]c2ccccc12)C(=O)Nc1cc2c3c(c1)CC(=O)N3CCC2 the results were HTR5A inv ag inactive, HTR5A ag ctr 16, MOR-DOR ag-1 inactive, OPRM1-OPRD1 inv inactive, MOR-DOR ag-2 31 and HTR5A ag conf inactive.
For CC(C)(C)c1ccc(C(=O)NN=C2CCCC2)cc1 the results were HTR5A inv ag inactive, HTR5A ag ctr 14.6, MOR-DOR ag-1 inactive, OPRM1-OPRD1 inv inactive, MOR-DOR ag-2 inactive and HTR5A ag conf inactive.
Screening C#CCOCCOCCOCCNc1nc(N2CCN(C(=O)[C@H](CCCCN)n3cc(CN)nn3)CC2)nc(N2CCN(C(=O)[C@H](CC(N)=O)n3cc(C(N)[C@H](C)CC)nn3)CC2)n1 (some centres not stated) returned HTR5A inv ag inactive, HTR5A ag ctr inactive, MOR-DOR ag-1 inactive and OPRM1-OPRD1 inv inactive.
O=C(CSc1nnc(SCc2ccccc2)s1)N/N=C/c1ccc(Cl)cc1Cl was read as HTR5A inv ag inactive, HTR5A ag ctr inactive, MOR-DOR ag-1 inactive and OPRM1-OPRD1 inv inactive.
Screening CC(C)(C)NC(=O)NC(=O)COC(=O)c1cccc(F)c1 returned HTR5A inv ag inactive, HTR5A ag ctr inactive, MOR-DOR ag-1 inactive and OPRM1-OPRD1 inv inactive.
